A short description of experiment [1]: CCTE_Simmons_MITO_viability: CellTiter-Glo Viability Assessment for CCTE's HepG2 Seahorse XF Respirometric Screening Assay [post-hoc], Simmons Lab (AID 2284007; active means hit-call score of the fitted dose curve at least 0.9, where 1 is the maximum;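 on AC50: cells exposed to chemical for 90 min before the ATP read; actives lower ATP signal relative to DMSO baseline meaning reduced viability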). The procedure, abridged:
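HepG2 cells; test chemical 7 conc. (125 nM–100 uM final) × 90 min; then luminescent ATP detection. DMSO vehicle. Positive control dichlone, 8 conc. from 10 nM to 100 uM final. Loss-of-signal endpoint.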
(In general: ATP-based viability assays read luminescence as a measure of living cells.)

Experiment [2] in a line: CCTE_Harrill_HTTr_Viability_MCF7: CCTE's 6-hour Cell Viability Assessment for the High-Throughput Transcriptomics (HTTr) Platform, in MCF-7 cells cultured in DMEM + 10% fetal bovine serum, Harrill Lab (AID 2284010). The procedure, abridged: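 Viability measured through PI dye exclusion by high-content imaging at 6 h post-dosing.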
Experiment [3] can be described thus: CCTE_Harrill_HTTr_Apoptosis_MCF7: CCTE's 6-hour Apoptosis Assessment for the High-Throughput Transcriptomics (HTTr) Platform, in MCF-7 cells cultured in DMEM + 10% fetal bovine serum, Harrill Lab (AID 2284011). The procedure, abridged: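 Read-out: CellEvent Caspase 3/7 Green signal by high content imaging, gain-of-signal indicating apoptosis. MCF-7 cells, DMEM + 10% FBS, eight-point dilution series, 6 h exposure. Curves fitted bidirectionally relative to DMSO negative control.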

The nature of experiment [4]: CCTE_Harrill_HTTr_CellCount_MCF7: CCTE's Cell Proliferation Assessment for the High-Throughput Transcriptomics (HTTr) Platform, Harrill Lab (AID 2284012; active means hit-call score of the fitted dose curve at least 0.9, where 1 is the maximum;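 further: count of Hoechst-stained nuclei per well by high-content imaging in MCF-7 cells; cells exposed to compound for six hours; intended direction is loss of nuclei count meaning fewer cells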). In a few lines:
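Nuclei counting (Hoechst, high content imaging) in MCF-7 after a 6 h treatment at eight concentrations. Activity fitted bidirectionally, DMSO as negative control.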

The nature of experiment [5]: CCTE_Shafer_MEA_acute_spike_number: CCTE's Neural Acute Assay for Total Number of Spikes, Shafer Lab (AID 2284008).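 On AC50: curve fitted for decrease in spike count so AC50 reflects inhibitors.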 The procedure, abridged: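 Rat cortical cultures, DIV 13/15, 37 C. 40 min baseline rec, cpd 0.03-40 uM, 40 min post-dose rec. Band-pass 300-5000 Hz, spike threshold 8x rms; % change in spike count per well, DMSO neg ctrl, loss-of-signal fit.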
Experiment [6] can be described thus: CCTE_Shafer_MEA_acute_firing_rate_mean: CCTE's Neural Acute Assay for Mean Firing Rate, Shafer Lab (AID 2284009).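 Further: analyzed for loss of signal so actives lower firing rate relative to DMSO.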 In a few lines: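 Percent change in well-mean firing rate was derived from extracellular spikes detected at 8x rms noise (300-5000 Hz band-pass) before and after a 40-min compound exposure. Cultures were primary rat cortical neurons, tested at 0.03-40 uM.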

Experiment [7] in a line: CCTE_Shafer_MEA_acute_burst_number: CCTE's Neural Acute Assay for Single-Electrode Bursts, Shafer Lab (AID 2284013). The procedure, abridged:
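Spontaneous network activity of primary rat cortical neurons was recorded extracellularly on microelectrode arrays at 37 C, with 40-min periods before and during exposure to 0.03-40 uM compound on DIV 13 or 15.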

A short description of experiment [8]: CCTE_Shafer_MEA_acute_burst_duration_mean: CCTE's Neural Acute Assay for Mean Burst Duration, Shafer Lab (AID 2284014).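 Further: hits are decreases in mean burst duration relative to DMSO controls.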 The procedure, abridged: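 Read-out is the per-well percent change in mean burst duration (first to last spike within a single-electrode burst) between 40-min recordings before and after compound. Cultures were primary rat cortical neurons on MEAs, dosed at 0.03-40 uM on DIV 13 or 15.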

The nature of experiment [9]: CCTE_Shafer_MEA_acute_per_burst_spike_number_mean: CCTE's Neural Acute Assay for Average Number of Spikes Per Burst, Shafer Lab (AID 2284015).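 Further: hits are decreases in mean spikes per burst versus baseline.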 In a few lines: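 Percent change in mean spikes per single-electrode burst is compared between a 40 min baseline and a 40 min recording with compound (0.03-40 uM). Cultures were rat cortical neurons on MEA plates at DIV 13 or 15, recorded at 37 C, with DMSO as the negative control.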

Experiment [10] can be described thus: CCTE_Shafer_MEA_acute_interburst_interval_mean: CCTE's Neural Acute Assay for Mean Interburst Interval, Shafer Lab (AID 2284016).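 Further: percent change of mean interburst interval versus each well's own pre-dose baseline; curves fitted for decrease in interburst interval relative to DMSO.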 In a few lines:
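Percent change in mean single-electrode interburst interval was calculated per well from 40 min recordings before and after compound (0.03-40 uM). Recordings were made at 37 C on rat cortical cultures at DIV 13 or 15, with spikes detected at 8x rms threshold.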

Records with an inconclusive call do not appear. The source made the active and inactive calls. How the source made its calls, unless noted: active means hit-call score of the fitted dose curve at least 0.9, where 1 is the maximum; inactive means score below 0.9.

`CCCCCCC(C=O)=Cc1ccccc1`: the result in [1], in experiment [2], in experiment [3] and in experiment [4] was inactive.

For the compound `c1ccc2occc2c1`, the outcome in [5], in experiment [6], in experiment [2], in experiment [3], in experiment [4] and in experiment [7] was inactive. Besides, the compound was classed as inactive in experiment [8], in experiment [9] and in experiment [10].

For `CC1=C(C)S(=O)(=O)CCS1(=O)=O`, the result in experiment [5], in experiment [6], in experiment [2], in experiment [3], in experiment [4] and in experiment [7] was inactive. The outcome in [8], in [9] and in experiment [10] was inactive.

What is called AC50 is the concentration at which the activity in the assay is half-maximal. Take `CSc1ccc(Oc2ccc(S(N)(=O)=O)cc2CN(C)C)cc1C`: the compound was called inactive in experiment [5], in experiment [6], in experiment [2], in experiment [3], in [4] and in experiment [7]. For the same compound, the outcome in experiment [8] and in experiment [10] was inactive. Moreover, in experiment [9], the AC50 is 36 µM (active).

On to `Cc1cc(SC2=C(O)C[C@@](CCc3ccc(N)cc3)(C(C)C)OC2=O)c(C(C)(C)C)cc1CO`, for which the result in experiment [1], in experiment [5], in [6], in [2], in experiment [3] and in experiment [4] was inactive. Moreover, the result in [8], in [9] and in experiment [10] was inactive. Also, in experiment [7], the concentration at half-maximal activity (AC50) was 20 µM (active).

On to `Oc1ccc(O)cc1`, for which the outcome in experiment [5], in experiment [6], in experiment [2], in experiment [3], in experiment [4] and in experiment [7] was inactive. Moreover, the compound was called inactive in [8] and in experiment [9]. Further, the AC50 in experiment [10] was 20 µM (active).

In the case of `Nc1nc(=S)c2[nH]cnc2[nH]1`, the outcome in [5], in experiment [6], in [2], in experiment [3], in experiment [4] and in experiment [7] was inactive. Further, the compound was classed as inactive in [8] and in experiment [10]. In addition, in experiment [9], the AC50 is 20 µM (active).

Take `Cc1c(C)c2c(c(C)c1O)CCC(C)(COc1ccc(CC3SC(=O)NC3=O)cc1)O2` (stereo not drawn): the half-maximal activity concentration (AC50) is 8.43 µM (active) in experiment [1], 3.97 µM (active) in [5] and 3.97 µM (active) in [6]. Moreover, the outcome in experiment [2], in experiment [3], in [7], in experiment [8], in [9] and in experiment [10] was inactive.

`CC(C)(O)c1ccc(CNC(=O)c2cccnc2Oc2ccc(F)cc2)cc1`: the compound was classed as inactive in [1], in experiment [2] and in experiment [3].

On to `CC(=O)O[C@]1(C(C)=O)CC[C@H]2[C@@H]3C=C(Cl)C4=CC(=O)[C@@H]5C[C@@H]5[C@]4(C)[C@H]3CC[C@@]21C`, for which the concentration at half-maximal activity (AC50) in [1] was 23 µM (active). For the same compound, the outcome in [2], in experiment [3] and in [4] was inactive.

Consider `CCc1cc(C2=C(C(=O)O)N(c3ccccc3C(F)(F)F)S(=O)(=O)c3ccccc32)cc2c1OCO2`, for which the outcome in experiment [5], in experiment [6], in [2], in experiment [3], in experiment [4] and in [7] was inactive. The call in [8], in experiment [9] and in [10] was inactive.

`Cc1cc(Cc2ccc(N)c(C)c2)ccc1N`: the half-maximal activity concentration (AC50) was 15.8 µM (active) in experiment [5], 14.9 µM (active) in experiment [6], 30 µM (active) in experiment [9] and 35.7 µM (active) in experiment [10]. In addition, the outcome in experiment [2], in [3], in experiment [7] and in [8] was inactive.

For the compound `OCC(CO)n1cnc(-c2ccc(F)cc2)c1-c1ccnc(Oc2ccccc2)n1`, the outcome in experiment [5], in experiment [6], in [2], in experiment [3], in experiment [7] and in experiment [8] was inactive. Moreover, the compound was called inactive in [9] and in experiment [10].

For `Cc1ccc(-c2cc(C(F)(F)F)nn2-c2ccc(S(N)(=O)=O)cc2)cc1`, the AC50 in experiment [5] was 6.27 µM (active); in experiment [6], 6.27 µM (active); in experiment [7], 6.46 µM (active); in experiment [10] it was 5 µM (active). Also, the outcome in experiment [2], in [3], in [4], in [8] and in experiment [9] was inactive.

Consider `COc1ccc(OC(F)(F)F)cc1CN[C@H]1CCCN[C@H]1c1ccccc1`, for which the AC50 in experiment [5] is 1.72 µM (active); in experiment [6] it was 1.73 µM (active); in [7] it was 1.89 µM (active); in experiment [9] it was 5 µM (active); in [10], 7.18 µM (active). In addition, the result in [2], in experiment [3] and in experiment [8] was inactive.

Take `CC(C)COC(=O)CCCCC(=O)OCC(C)C`: the result in experiment [5], in experiment [6], in [2], in [3], in experiment [7] and in experiment [8] was inactive. The compound was called inactive in experiment [9] and in experiment [10].

Consider `NC(=Nc1ccccc1)Nc1ccccc1`, for which the AC50 was 2.02 µM (active) in experiment [5], 2.03 µM (active) in experiment [6], 1.53 µM (active) in experiment [7] and 1.27 µM (active) in experiment [10]. Besides, the result in experiment [2], in experiment [3], in experiment [8] and in [9] was inactive.

For `CCCC(=O)O`, the compound was classed as inactive in experiment [5], in experiment [6], in experiment [2], in experiment [3], in [4] and in experiment [7]. Besides, the compound was classed as inactive in experiment [8], in experiment [9] and in [10].

Take `CN(C)CCCN1c2ccccc2Sc2ccc(Cl)cc21`: the compound was classed as inactive in experiment [5], in experiment [6], in [4], in [7], in experiment [8] and in experiment [9]. For the same compound, in experiment [10], the call was inactive. Further, the AC50 in experiment [2] was 77.1 µM (active); in [3], 50 µM (active).

`O=C(N[C@@H](c1ccccc1)[C@@H]1CCCCN1)c1cccc(C(F)(F)F)c1Cl`: the AC50 in [5] is 4.39 µM (active); in [6], 4.39 µM (active); in experiment [7] it was 3.29 µM (active); in experiment [10], 7.65 µM (active). Further, the result in experiment [2], in experiment [3], in experiment [4], in experiment [8] and in experiment [9] was inactive.

For `C/C=C/c1ccc(OC)cc1`, the compound was classed as inactive in [5], in [6], in experiment [2], in experiment [3], in experiment [4] and in experiment [7]. Moreover, the compound was classed as inactive in experiment [8], in [9] and in experiment [10].

In the case of `CN(C)C(=O)NC1(c2ccccc2)CCN(CC[C@@]2(c3ccc(F)c(F)c3)CN(C(=O)c3ccccc3)CCO2)CC1`, the AC50 in experiment [5] was 4.16 µM (active); in [6], 4.14 µM (active); in experiment [7] it was 4.34 µM (active). The result in [2], in experiment [3], in [4], in experiment [8], in experiment [9] and in experiment [10] was inactive.

For the origin of these results see PubChem BioAssay (EPA / NIEHS).
